Common to all, as to assay: NCI-60 one-dose screen, 48 h (100 = growth as untreated, 0 = no growth, -100 = all killed)
Holding throughout (settings): 10 µM unless noted

In experiment [1] the test system is SR leukemia.
Experiment [2] deals with RPMI-8226 leukemia.
Experiment [3] concerns OVCAR-8 ovarian.
In experiment [4] the test system is OVCAR-5 ovarian.
In experiment [5] the test system is OVCAR-4 ovarian.
The subject of experiment [6] is SK-OV-3 ovarian.
Experiment [7] concerns IGROV1 ovarian.
Experiment [8] deals with OVCAR-3 ovarian.
The subject of experiment [9] is HS 578T breast.
The subject of experiment [10] is NCI/ADR-RES ovarian.

This is part of a sample that, as a whole, favours compounds with a hit. Of some 83,000 tested, about 20% had one in any assay.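 Single-concentration screen, 48 h exposure, 96-well plates. Endpoint: percent growth. Below 10 = active.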 Values without a mark were called inactive. Active and inactive are the calls of the source.

With `c1ccc(-c2nn(-c3ccccc3)[n+](-c3ccccc3-c3ccccc3)n2)cc1`, the growth in experiment [1] is 8.06% (active); in [2], 15.3%; in [3] it was -32.8% (active); in experiment [4] it was 37.1%; in experiment [5] it was 22.3%; in experiment [6] it was 36.5%. Besides, the growth in [7] is 30.9%; in [8], 1.32% (active); in experiment [9] it was 9.51% (active); in experiment [10], 93.1%.

In the case of `COc1ccc(C(=O)c2cc(C)c(OC)c(C)c2)c(OC)c1N(C(=O)C(Cl)Cl)C(=O)C(Cl)Cl`, the growth was 20.7% in [1]; 19.9% in [2]; 16% in experiment [3]; 33.1% in experiment [4]; 62.1% in experiment [5]; 1.2% (active) in experiment [6]. Also, the growth in experiment [7] is 31.3%; in experiment [8], -13.4% (active); in [9] it was 22.1%; in experiment [10], -1.2% (active).

Regarding `Cc1ccc(/C=C/C(=O)c2ccc(N)cc2)c(C)c1`, the growth in experiment [1] was -45.1% (active); in experiment [2], 33%; in [3], 17.3%; in [4], 103%; in experiment [5], 73%; in experiment [6] it was 122%. Also, the growth in [7] was 12%; in experiment [8] it was 21.7%; in experiment [9], 100%; in experiment [10], 62.2%.

For the compound `O=C(c1ccccc1)N1N=C(c2ccc(-n3ccc(C(F)(F)F)n3)cc2)CC1c1ccc[nH]1` (stereo not given), the growth in [1] is 66.7%; in [2], 74.7%; in [3], 93.7%; in experiment [4], 83.4%; in experiment [5], 110%; in [6] it was 128%. Besides, the growth in [7] is 95.8%; in experiment [8], 103%; in [9], 95.4%; in experiment [10] it was 90.2%.

Regarding `NC(=O)c1cccc(-c2ccccc2N2CCCCC2)c1`, the growth in experiment [1] was 66.4%; in [2], 74.2%; in [3], 99.7%; in experiment [4], 95.1%; in [5] it was 89.9%; in experiment [6], 94.9%. Besides, the growth in experiment [7] was 92.4%; in experiment [8], 106%; in experiment [9] it was 101%; in experiment [10] it was 102%.

On to `O=C(N=Nc1c(O)[nH]c2ccc(F)cc12)c1cc2ccccc2[nH]1`, for which the growth in experiment [1] is 95.1%; in experiment [2], 92%; in [3], 97.2%; in experiment [4] it was 103%; in experiment [5], 99.9%; in [6] it was 110%. Besides, the growth in experiment [7] was 79.3%; in experiment [8], 101%; in [9], 101%; in [10] it was 100%.

`O=C1Nc2c(ccc(Cl)c2Cl)/C1=C/c1ccc([N+](=O)[O-])cc1`: the growth in experiment [1] was 69.7%; in [2], 90.1%; in experiment [3], 95.1%; in experiment [4], 98.1%; in experiment [5], 100%; in [6], 93.8%. Besides, the growth was 98.6% in experiment [7], 108% in [8], 100% in [9] and 93.9% in [10].

As to `COc1ccc(/C=C\c2nc3ccccc3s2)cc1OP(=O)(O)O`, the growth in [1] was 16.7%; in experiment [2], 22.7%; in experiment [3] it was 40.2%; in experiment [4], 75.4%; in experiment [5] it was 72.6%; in experiment [6] it was 84.2%. Also, the growth in experiment [7] was 37.9%; in [8] it was 0.859% (active); in experiment [9], 14.8%; in experiment [10] it was 14.4%.

On to `CN1CCN(c2ccc(NC3=C(Cl)C(=O)c4ncccc4C3=O)cc2C#N)CC1`, for which the growth in experiment [1] is 3.52% (active); in [2] it was 37.7%; in [3], 26.8%; in [4], 73.5%; in [5], -97.7% (active); in [6] it was 86.3%. Also, the growth is -29.1% (active) in [7], -63.7% (active) in experiment [8], 61.4% in experiment [9] and 73.1% in [10].

Turning to `O=C1CCC(NC(=S)Nc2ccccc2)N1` (stereo not given), the growth in experiment [1] was 93.8%; in experiment [2], 101%; in experiment [3] it was 107%; in [4], 111%; in [5] it was 107%; in experiment [6] it was 117%. Also, the growth was 102% in [7], 106% in experiment [8], 105% in experiment [9] and 96.9% in experiment [10].

Turning to `C/C(=C(/c1ccccc1)c1ccc(OCC(O)CNCCN2CCOCC2)cc1)c1ccccc1` (stereo not given), the growth in experiment [1] was 0.691% (active); in experiment [2], 20.4%; in [3], 78.2%; in experiment [4], 76.2%; in experiment [5] it was 70.3%; in experiment [6], 95.4%. Moreover, the growth is 63.3% in [7], 77.9% in [8], 70.5% in [9] and 80.2% in experiment [10].

Regarding `Cc1cn(-c2cc(C(=O)Nc3cccc(C#Cc4cccc5[nH]nc(N)c45)c3)cc(C(F)(F)F)c2)cn1`, the growth is 49.9% in experiment [1]; 20.1% in [2]; 48.8% in experiment [3]; 44.2% in experiment [4]; 38% in [5]; 72.6% in experiment [6]. Also, the growth in experiment [7] was 25.5%; in experiment [8], 77.7%; in experiment [9] it was 39.4%; in [10] it was 98.6%.

`COc1cc(NCC(C)(O)CN(CC(C)C)CC(C)C)c2nc(C)ccc2c1` (stereo not given): the growth in [1] is 87.7%; in experiment [2], 68.6%; in experiment [3], 86.9%; in experiment [4], 89.5%; in experiment [5] it was 23.2%; in experiment [6], 98.6%. Further, the growth in experiment [7] is 73.4%; in experiment [8], 24.8%; in experiment [9], 83.9%; in experiment [10], 79.6%.
